Results: PubChem BioAssay AID1159580 (chemical genetic matrix, 2015)
“And” between values parts separate entries of the source, which are not always exact repeats. Equal entries are not always repeated. Hit rate of the full screen: of about 5,500 compounds, about 2,000 (36%) were called active. About 18% were inconclusive and are not listed. Cut-off read from the data, not from the text of the source: active = normalized growth mostly below about 0.91 (no sharp cut-off); inconclusive = no clear call, values can overlap the other calls; inactive = mostly above about 0.92. The list shows a part of the results. Some compounds were tested as several samples or in several runs, with calls that do not always agree.

Assay: chemical genetic growth profiling, strain panel (AID 1159580);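 note: tested at 20 µM; growth read once vehicle control cultures reached saturation at 30 °C; 1 = growth at the plate median or of vehicle wells; lower values mean less growth of the strain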
Details: S. cerevisiae deletion strains, growth OD

O=c1cc(-c2ccccc2)oc2cc(O)cc(O)c12
normalized growth (locus YAL013W, strain DEP1, stronger effect = lower value): 0.956 (inactive) | normalized growth (locus YAL021C, strain ccr4, stronger effect = lower value): 0.968 (inactive) and 0.933 (inactive) | normalized growth (locus YAL026C, strain drs2, stronger effect = lower value): 0.911 (inactive) and 0.786 (active) | normalized growth (locus YAL030W, strain snc1, stronger effect = lower value): 0.943 (inactive) and 0.913 (active) | normalized growth (locus YBL061C, strain skt5, stronger effect = lower value): 0.904 (active) | normalized growth (locus YBR009C, strain hhf1, stronger effect = lower value): 0.915 (inactive) and 0.773 (active) | normalized growth (locus YBR021W, strain FUR4, stronger effect = lower value): 1.01 (inactive) | normalized growth (locus YBR023C, strain chs3, stronger effect = lower value): 1.01 (inactive) and 0.851 (active) | normalized growth (locus YBR171W, strain sec66, stronger effect = lower value): 0.953 (inactive) and 0.858 (active) | normalized growth (locus YBR229C, strain ROT2, stronger effect = lower value): 0.993 (inactive) | normalized growth (locus YBR231C, strain swc5, stronger effect = lower value): 0.938 (inactive) and 0.875 (active) | normalized growth (locus YBR279W, strain paf1, stronger effect = lower value): 0.947 (inactive) and 0.922 (active) | normalized growth (locus YCL011C, strain gbp2, stronger effect = lower value): 0.937 (inactive) and 0.86 (active) | normalized growth (locus YCL016C, strain dcc1, stronger effect = lower value): 1.07 (inactive) and 0.875 (active) | normalized growth (locus YCL029C, strain bik1, stronger effect = lower value): 0.911 (inactive) | normalized growth (locus YCL061C, strain MRC1, stronger effect = lower value): 0.951 (inactive) and 0.802 (active) | normalized growth (locus YCL069W, strain vba3, stronger effect = lower value): 0.978 (inactive) and 0.896 (active) | normalized growth (locus YCR088W, strain abp1, stronger effect = lower value): 0.957 (inactive) and 0.923 (inactive) | normalized growth (locus YDL005C, strain med2, stronger effect = lower value): 0.961 (inactive) and 0.958 (inactive) | normalized growth (locus YDL035C, strain GPR1, stronger effect = lower value): 0.919 (inactive) | normalized growth (locus YDL040C, strain nat1, stronger effect = lower value): 1.02 (inactive) and 0.916 (active) | normalized growth (locus YDL074C, strain BRE1, stronger effect = lower value): 0.87 (inactive) | normalized growth (locus YDL101C, strain DUN1, stronger effect = lower value): 0.987 (inactive) | normalized growth (locus YDL134C, strain PPH21, stronger effect = lower value): 0.954 (inactive) | normalized growth (locus YDL185W, strain tfp1, stronger effect = lower value): 0.946 (inactive) | normalized growth (locus YDL192W, strain arf1, stronger effect = lower value): 0.919 (inactive) | normalized growth (locus YDR001C, strain nth1, stronger effect = lower value): 0.96 (inactive) and 0.917 (active) | normalized growth (locus YDR069C, strain doa4, stronger effect = lower value): 0.926 (inactive) and 0.919 (inactive) | normalized growth (locus YDR101C, strain arx1, stronger effect = lower value): 0.921 (inactive) | normalized growth (locus YDR137W, strain rgp1, stronger effect = lower value): 0.675 (active) and 0.533 (active) | normalized growth (locus YDR150W, strain NUM1, stronger effect = lower value): 0.973 (inactive) | normalized growth (locus YDR159W, strain sac3, stronger effect = lower value): 0.853 (active) and 0.785 (active) | normalized growth (locus YDR162C, strain NBP2, stronger effect = lower value): 0.92 (inactive) | normalized growth (locus YDR195W, strain ref2): 0.986 (inactive) and 1.15 [resistant] (active) | normalized growth (locus YDR297W, strain sur2, stronger effect = lower value): 0.946 (inactive) and 0.907 (active) | normalized growth (locus YDR318W, strain mcm21, stronger effect = lower value): 0.902 (active) | normalized growth (locus YDR334W, strain swr1, stronger effect = lower value): 0.954 (inactive) and 0.887 (active) | normalized growth (locus YDR335W, strain msn5, stronger effect = lower value): 0.957 (inactive) and 0.88 (active) | normalized growth (locus YDR388W, stronger effect = lower value): 0.914 (active) | normalized growth (locus YDR392W, strain spt3, stronger effect = lower value): 0.595 (active) and 0.401 (active) | normalized growth (locus YDR502C, strain sam2, stronger effect = lower value): 0.922 (inactive) | normalized growth (locus YEL003W, strain gim4, stronger effect = lower value): 0.952 (inactive) and 0.809 (active) | normalized growth (locus YEL037C, strain rad23, stronger effect = lower value): 0.941 (inactive) and 0.911 (active) | normalized growth (locus YEL061C, strain CIN8 (second series), stronger effect = lower value): 0.961 (inactive) and 0.888 (active) | normalized growth (locus YEL061C, strain CIN8, stronger effect = lower value): 0.967 (inactive) | normalized growth (locus YER015W, strain faa2, stronger effect = lower value): 0.936 (inactive) and 0.867 (active) | normalized growth (locus YER016W, strain bim1, stronger effect = lower value): 1.07 (inactive) and 0.92 (active) | normalized growth (locus YER110C, stronger effect = lower value): 0.945 (inactive) | normalized growth (locus YER111C, strain swi4, stronger effect = lower value): 0.97 (inactive) and 0.951 (inactive) | normalized growth (locus YER155C, strain BEM2 (second series), stronger effect = lower value): 0.686 (active) and 0.499 (active) | normalized growth (locus YER155C, strain BEM2, stronger effect = lower value): 0.969 (inactive) | normalized growth (locus YER167W, strain BCK2, stronger effect = lower value): 0.928 (inactive) | normalized growth (locus YFR010W, strain ubp6, stronger effect = lower value): 0.931 (inactive) and 0.919 (inactive) | normalized growth (locus YGL078C, strain dbp3, stronger effect = lower value): 0.957 (inactive) | normalized growth (locus YGL086W, strain mad1, stronger effect = lower value): 0.853 (active) | normalized growth (locus YGL167C, strain pmr1, stronger effect = lower value): 0.924 (inactive) and 0.87 (active) | normalized growth (locus YGL173C, strain kem1, stronger effect = lower value): 0.858 (active) and 0.891 (active) | normalized growth (locus YGL227W, strain vid30, stronger effect = lower value): 0.952 (inactive) and 0.909 (active) | normalized growth (locus YGL240W, strain doc1, stronger effect = lower value): 0.797 (active) and 0.631 (active) | normalized growth (locus YGL248W, strain PDE1, stronger effect = lower value): 0.949 (inactive) | normalized growth (locus YGL253W, strain hxk2, stronger effect = lower value): 0.941 (inactive) and 0.855 (active) | normalized growth (locus YGR078C, strain PAC10, stronger effect = lower value): 0.858 (inactive) | normalized growth (locus YGR135W, strain pre9, stronger effect = lower value): 0.879 (active) | normalized growth (locus YGR229C, strain SMI1, stronger effect = lower value): 0.802 (active) | normalized growth (locus YGR252W, strain gcn5, stronger effect = lower value): 0.762 (active) | normalized growth (locus YHR013C, strain ard1, stronger effect = lower value): 1.06 (inactive) and 1.1 (inactive) | normalized growth (locus YHR027C, strain rpn1, stronger effect = lower value): 0.95 (inactive) and 0.901 (active) | normalized growth (locus YHR030C, strain SLT2, stronger effect = lower value): 0.967 (inactive) and 0.884 (inactive) | normalized growth (locus YHR079C, strain IRE1 (second series), stronger effect = lower value): 0.92 (active) | normalized growth (locus YHR079C, strain IRE1, stronger effect = lower value): 0.862 (inactive) | normalized growth (locus YHR094C, strain hxt1, stronger effect = lower value): 0.964 (inactive) | normalized growth (locus YHR129C, strain ARP1, stronger effect = lower value): 0.992 (inactive) | normalized growth (locus YHR142W, strain chs7, stronger effect = lower value): 0.889 (inactive) and 0.702 (active) | normalized growth (locus YHR200W, strain rpn10, stronger effect = lower value): 0.91 (active) | normalized growth (locus YIL066C, strain RNR3, stronger effect = lower value): 0.959 (inactive) | normalized growth (locus YIL073C, strain SPO22, stronger effect = lower value): 0.854 (inactive) | normalized growth (locus YIL125W, strain kgd1, stronger effect = lower value): 0.955 (inactive) | normalized growth (locus YIR030C, strain dcg1, stronger effect = lower value): 0.944 (inactive) | normalized growth (locus YJL092W, strain hpr5, stronger effect = lower value): 0.954 (inactive) and 0.91 (active) | normalized growth (locus YJL095W, strain BCK1 (second series), stronger effect = lower value): 0.942 (inactive) and 0.879 (active) | normalized growth (locus YJL095W, strain BCK1, stronger effect = lower value): 0.825 (inactive) and 0.889 (inactive) | normalized growth (locus YJL115W, strain asf1, stronger effect = lower value): 0.954 (inactive) and 0.904 (active) | normalized growth (locus YJL129C, strain trk1, stronger effect = lower value): 0.816 (active) and 0.603 (active) | normalized growth (locus YJL134W, strain LCB3, stronger effect = lower value): 0.991 (inactive) | normalized growth (locus YJL154C, strain vps35, stronger effect = lower value): 0.97 (inactive) and 0.918 (active) | normalized growth (locus YJL164C, strain tpk1, stronger effect = lower value): 0.909 (active) and 0.811 (active) | normalized growth (locus YJL166W, strain qcr8, stronger effect = lower value): 0.891 (active) and 0.741 (active) | normalized growth (locus YJL168C, strain set2, stronger effect = lower value): 0.948 (inactive) | normalized growth (locus YJL187C, strain SWE1 (second series), stronger effect = lower value): 0.939 (inactive) | normalized growth (locus YJL187C, strain SWE1, stronger effect = lower value): 0.952 (inactive) and 0.902 (active) | normalized growth (locus YJR043C, strain POL32, stronger effect = lower value): 0.899 (inactive) | normalized growth (locus YJR066W, strain TOR1, stronger effect = lower value): 0.883 (inactive)
